Screen size: about 350,000 compounds; about 31,000 (8.9%) were called active. Entries that show only a call come without a potency. Inconclusive results (about 15%) are left out. This excerpt belongs to a sample that is enriched for actives. A number with no mark means an inactive call. Calls come from the whole dose curve; as a rule, active = well fitted inhibition curve with a large enough effect; inconclusive = small, poorly fitted or top-dose-only effect; inactive = no such curve, though single readings can be large or run the other way.
Potency is the fitted concentration of half-maximal effect.

For the assay, the target named is Histone-lysine N-methyltransferase EHMT2 (Homo sapiens) (UniProt Q96KQ7). The assay can be described thus: qHTS Assay for Inhibitors of Histone Lysine Methyltransferase G9a. Note: nearly all actives have a fitted effect of over 75% in size. The note with it: G9a H3K9 monomethylation, AlphaScreen, 2 h; series mostly up to 59 µM. The essentials: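 Signal arises when biotinylated H3K9 peptide, once monomethylated, bridges streptavidin donor and antibody-captured acceptor beads. Enzyme at 20 nM was preincubated 15 min with test compounds; peptide 500 nM and SAM 20 uM then reacted for 2 h.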
Histone-lysine N-methyltransferase EHMT2 (Homo sapiens), sequence (Q96KQ7 913-1193 limits assumed): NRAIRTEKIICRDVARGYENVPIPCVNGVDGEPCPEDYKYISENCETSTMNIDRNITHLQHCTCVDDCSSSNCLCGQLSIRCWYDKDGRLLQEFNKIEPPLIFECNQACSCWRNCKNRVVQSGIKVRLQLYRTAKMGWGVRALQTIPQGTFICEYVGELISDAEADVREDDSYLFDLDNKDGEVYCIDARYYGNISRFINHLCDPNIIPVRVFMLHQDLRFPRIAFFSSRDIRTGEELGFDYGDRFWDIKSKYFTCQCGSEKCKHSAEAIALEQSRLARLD
For orientation: In qHTS, concentration-response curves come from the screen itself.
For `CCOc1ccc(S(=O)(=O)Nc2ccc(OC)nc2)cc1`, the Potency result was “inactive”. Consider `CCCCN1C(=O)/C(=C/C=C2/C=Cc3ccccc3N2CC)SC1=S`, for which the activity, negative = inhibition was 7.58% [at 102 µM]. As for `COc1ccccc1C(=O)NC(CCSC)C(=O)NNC(=O)c1ccccc1C` (centres undefined), the activity, negative = inhibition is 25.8% [at 0.501 µM]. For `CNc1ccc(SC#N)cc1`, the Potency is 44.7 µM (active). The same measure, in the same setting: then `COCCNC(=O)c1ccc2c(c1)N=C(C)c1cc(C)ccc1S2`, with “inactive”; and `C=Cc1ccc(Cn2c(C(=O)OC)cc3sc(C)cc32)cc1`, with “inactive”. As for `O=C(COc1ccccc1F)NNC(=O)c1ccc(N2CCCCC2)c([N+](=O)[O-])c1`, the Potency result was “inactive”. The same measure, in the same setting: then `Cc1ccc(OCCC(=O)OCC(=O)N2c3ccccc3NC(=O)C2(C)C)cc1`, with “inactive”. In the case of `Cc1cc(OCCN2CCCC2)ccc1C(C)C`, the Potency is 8.91 µM (active). As for `CCOC(=O)c1cc(-c2ccccc2C)n(Cc2cc(C)no2)n1`, the activity, negative = inhibition is -5.1% [at 0.501 µM]. Consider `O=C(c1ccc(S(=O)(=O)N2CCCC2)cc1)N1CCN(c2ccccc2F)CC1`, for which the Potency result is “inactive”.

Turning to `Cc1cccc(NC(=S)Nc2ccc(Cl)c(Cl)c2)c1`, the Potency entry was “inactive”.

With `COc1ccc(-c2cn(-c3ccc(C)cc3)c(=O)n2CC(=O)Nc2ccc(OC)c(OC)c2)cc1`, the Potency result is “inactive”. As for `COc1ccc(CNC(=O)C(c2ccc(O)cc2)N(Cc2ccco2)C(=O)c2snc(C(N)=O)c2N)cc1` (centres undefined), the Potency result is “inactive”. For `COc1ccc(-n2c(-c3ccc(OC)c(OC)c3)n[nH]c2=S)cc1`, the Potency was 5.62 µM (active). `Cc1cc2c(cc1C)C(c1cccc(OC(C)C)c1)CC(=O)N2` (centres undefined): the Potency result was “inactive”. As to `Cc1ccc(NNC(=O)c2cccs2)cc1Cl`, the Potency was 8.91 µM (active).

Turning to `Cc1ccc(C(=O)N/C(=C\c2cn(C)c3ccccc23)C(=O)N2CCN(C)CC2)cc1`, the Potency was 79.4 µM (active).

Turning to `NS(=O)(=O)c1ccc2nc(NC(=O)C3=COCCO3)sc2c1`, the Potency result is “inactive”. Turning to `Cn1c(=O)c2c(SCC(=O)N3CCc4ccccc43)nc(-c3ccc(Cl)cc3)nc2n(C)c1=O`, the Potency result was “inactive”. `Cc1ccc(Nc2nc(N3CCOCC3)nc(N3CCOCC3)n2)cc1Cl`: the Potency result was “inactive”. Turning to `O=C1c2ccccc2C(=O)N1CCC(c1ccccc1)c1ccco1` (centres undefined), the Potency entry was “inactive”. On the same count and under the same terms, then `O=C(NCCc1ccccc1)C1CCN(S(=O)(=O)c2ccc(Br)s2)CC1`, with “inactive”; and `CCn1cc(C(=O)Nc2cc(C)ccc2C)c(=O)c2ccc(C)nc21`, with “inactive”; and `COc1cccc(CNCc2ccc3c(c2)OCO3)c1`, with 22.4 µM (active). Turning to `O=S(=O)(ON(c1ccccc1)S(=O)(=O)c1ccccc1)c1ccccc1`, the Potency entry is “inactive”. Consider `CCOc1ccccc1N(CC)C(=O)Nc1cn(C)c(=O)c2ccccc12`, for which the Potency result is “inactive”. Same read-out and setting: then `CCCN(CCC)C(=O)C1CCCN(c2ncnc3c2nc2n3CCCCC2)C1` (centres undefined), with “inactive”. In the case of `Nc1ncc(CN2CCCC(C(=O)Nc3ccc(-c4ccco4)cc3)C2)cn1` (centres undefined), the Potency is 50.1 µM (active).

Regarding `O=C(N[C@@H](Cc1ccccc1)C(=O)OCc1ccccc1)c1nc[nH]c1C(=O)N[C@@H](Cc1ccccc1)C(=O)OCc1ccccc1`, the Potency entry is “inactive”.

Take `COc1ccc2cc(C(=O)NCC3CCCO3)[nH]c2c1` (centres undefined): the Potency result was “inactive”. As for `COc1ccccc1-c1nnc(C2CCN(C(=O)c3ccc(Cl)cc3)CC2)o1`, the Potency entry is “inactive”. In the case of `COc1ccc(C(CC(=O)N2CCN(c3ccccc3)CC2)c2c(O)cc(OC)cc2OC)cc1` (centres undefined), the activity, negative = inhibition was -0.615% [at 12.7 µM]. On to `COc1ccc(NC(=O)CN(C)C(=O)c2cccc(S(=O)(=O)N3CCN(c4ccccc4)CC3)c2)cc1`, for which the Potency result was “inactive”.

The record behind these values is PubChem BioAssay AID504332 (National Center for Advancing Translational Sciences (NCATS), 2011).
